The text below walks through data of the supplement of paper PMC10849652.

The full data set covers some 8,800 targets. This sample favours those with a hit. About 0.5% of all pairs of compound and target were hits.

UniProt Q9BX10, sequence (Q9BX10 whole entry, looked up): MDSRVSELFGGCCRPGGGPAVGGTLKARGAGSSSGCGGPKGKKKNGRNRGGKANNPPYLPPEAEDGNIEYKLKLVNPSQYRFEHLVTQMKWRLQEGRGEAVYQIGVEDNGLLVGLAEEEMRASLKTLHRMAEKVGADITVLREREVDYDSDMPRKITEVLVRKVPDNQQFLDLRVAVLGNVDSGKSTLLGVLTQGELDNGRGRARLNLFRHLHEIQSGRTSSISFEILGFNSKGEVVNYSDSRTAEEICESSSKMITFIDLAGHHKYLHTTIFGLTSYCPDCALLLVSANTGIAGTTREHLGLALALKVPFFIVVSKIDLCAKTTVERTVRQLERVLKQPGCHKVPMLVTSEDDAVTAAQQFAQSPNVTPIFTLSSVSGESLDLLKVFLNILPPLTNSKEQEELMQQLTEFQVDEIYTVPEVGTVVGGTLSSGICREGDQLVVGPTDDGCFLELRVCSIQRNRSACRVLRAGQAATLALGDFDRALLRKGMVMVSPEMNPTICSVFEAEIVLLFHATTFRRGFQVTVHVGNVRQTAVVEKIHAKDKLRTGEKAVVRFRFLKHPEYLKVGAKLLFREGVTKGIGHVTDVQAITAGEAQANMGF
UniProt P09429, sequence (P09429 whole entry, looked up): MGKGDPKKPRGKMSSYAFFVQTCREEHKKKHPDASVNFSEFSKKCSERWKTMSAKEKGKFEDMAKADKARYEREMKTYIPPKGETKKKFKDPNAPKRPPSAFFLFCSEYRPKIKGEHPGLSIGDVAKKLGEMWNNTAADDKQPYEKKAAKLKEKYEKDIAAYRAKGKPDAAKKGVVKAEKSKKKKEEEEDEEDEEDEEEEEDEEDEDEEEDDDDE
UniProt Q9NVX0, sequence (Q9NVX0 whole entry, looked up): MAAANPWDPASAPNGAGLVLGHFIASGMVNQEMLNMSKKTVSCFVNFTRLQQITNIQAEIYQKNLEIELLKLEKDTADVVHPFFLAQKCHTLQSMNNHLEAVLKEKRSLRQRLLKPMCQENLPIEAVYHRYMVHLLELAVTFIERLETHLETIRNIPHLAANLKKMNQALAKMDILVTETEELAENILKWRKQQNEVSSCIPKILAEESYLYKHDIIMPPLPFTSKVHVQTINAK
UniProt P55795, sequence (P55795 whole entry, looked up): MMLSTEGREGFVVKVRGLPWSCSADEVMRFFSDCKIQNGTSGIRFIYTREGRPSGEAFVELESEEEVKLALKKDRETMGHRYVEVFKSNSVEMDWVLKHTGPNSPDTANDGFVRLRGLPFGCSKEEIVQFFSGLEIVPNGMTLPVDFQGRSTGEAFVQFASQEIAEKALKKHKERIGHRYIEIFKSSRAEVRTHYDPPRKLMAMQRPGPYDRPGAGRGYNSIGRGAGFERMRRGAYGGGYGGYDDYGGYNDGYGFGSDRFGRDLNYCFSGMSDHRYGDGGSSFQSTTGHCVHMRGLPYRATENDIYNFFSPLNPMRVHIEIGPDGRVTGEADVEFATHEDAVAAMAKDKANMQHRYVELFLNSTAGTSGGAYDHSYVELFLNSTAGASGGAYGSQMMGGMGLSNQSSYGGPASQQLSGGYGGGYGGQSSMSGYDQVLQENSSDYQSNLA
UniProt P49840, sequence (P49840 whole entry, looked up): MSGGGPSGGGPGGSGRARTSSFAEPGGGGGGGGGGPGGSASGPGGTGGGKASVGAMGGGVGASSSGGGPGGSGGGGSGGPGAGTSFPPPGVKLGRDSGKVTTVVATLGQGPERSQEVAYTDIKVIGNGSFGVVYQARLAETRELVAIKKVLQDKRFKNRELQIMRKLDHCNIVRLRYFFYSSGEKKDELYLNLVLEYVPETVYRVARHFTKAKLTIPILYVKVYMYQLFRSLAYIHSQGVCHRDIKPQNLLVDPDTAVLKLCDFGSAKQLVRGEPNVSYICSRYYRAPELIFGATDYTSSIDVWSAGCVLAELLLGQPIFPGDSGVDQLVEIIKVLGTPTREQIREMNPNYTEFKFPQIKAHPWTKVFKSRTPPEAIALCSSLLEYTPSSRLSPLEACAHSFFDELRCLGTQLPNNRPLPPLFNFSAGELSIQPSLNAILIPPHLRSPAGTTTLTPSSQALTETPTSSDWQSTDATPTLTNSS
UniProt O60547, sequence (O60547 whole entry, looked up): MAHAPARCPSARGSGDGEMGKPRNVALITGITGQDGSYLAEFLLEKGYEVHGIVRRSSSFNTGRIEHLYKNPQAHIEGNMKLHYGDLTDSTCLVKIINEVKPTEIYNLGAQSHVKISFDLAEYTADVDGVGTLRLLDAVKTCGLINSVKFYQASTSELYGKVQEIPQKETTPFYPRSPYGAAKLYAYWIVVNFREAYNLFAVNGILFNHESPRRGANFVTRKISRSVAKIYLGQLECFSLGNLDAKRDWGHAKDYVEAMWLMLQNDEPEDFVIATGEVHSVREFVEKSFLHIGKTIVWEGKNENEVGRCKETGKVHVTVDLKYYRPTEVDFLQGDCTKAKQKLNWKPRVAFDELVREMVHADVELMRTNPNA
UniProt P52655, sequence (P52655 whole entry, looked up): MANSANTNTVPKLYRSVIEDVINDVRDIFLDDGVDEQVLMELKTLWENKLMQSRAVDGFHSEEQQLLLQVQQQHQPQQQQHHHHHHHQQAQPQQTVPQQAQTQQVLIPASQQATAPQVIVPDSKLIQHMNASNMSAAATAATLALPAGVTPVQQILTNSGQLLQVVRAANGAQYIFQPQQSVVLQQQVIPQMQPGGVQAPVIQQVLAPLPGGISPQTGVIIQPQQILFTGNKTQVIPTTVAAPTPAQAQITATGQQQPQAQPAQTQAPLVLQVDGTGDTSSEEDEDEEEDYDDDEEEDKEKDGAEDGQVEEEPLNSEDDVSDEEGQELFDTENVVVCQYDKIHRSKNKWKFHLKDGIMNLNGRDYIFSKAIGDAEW
UniProt Q13418, sequence (Q13418 whole entry, looked up): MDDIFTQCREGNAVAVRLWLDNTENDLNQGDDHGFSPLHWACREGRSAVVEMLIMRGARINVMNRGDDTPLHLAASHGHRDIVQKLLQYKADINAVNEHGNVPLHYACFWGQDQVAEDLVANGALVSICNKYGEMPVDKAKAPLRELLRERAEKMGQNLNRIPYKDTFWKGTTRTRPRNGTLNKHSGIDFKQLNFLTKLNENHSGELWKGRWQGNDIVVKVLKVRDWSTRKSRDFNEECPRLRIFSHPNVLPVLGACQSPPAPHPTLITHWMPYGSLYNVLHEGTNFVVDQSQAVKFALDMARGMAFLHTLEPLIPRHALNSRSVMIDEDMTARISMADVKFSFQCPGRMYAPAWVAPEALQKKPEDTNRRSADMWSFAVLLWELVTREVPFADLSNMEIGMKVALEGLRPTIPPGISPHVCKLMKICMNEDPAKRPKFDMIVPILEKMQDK
UniProt P20839, sequence (P20839 whole entry, looked up): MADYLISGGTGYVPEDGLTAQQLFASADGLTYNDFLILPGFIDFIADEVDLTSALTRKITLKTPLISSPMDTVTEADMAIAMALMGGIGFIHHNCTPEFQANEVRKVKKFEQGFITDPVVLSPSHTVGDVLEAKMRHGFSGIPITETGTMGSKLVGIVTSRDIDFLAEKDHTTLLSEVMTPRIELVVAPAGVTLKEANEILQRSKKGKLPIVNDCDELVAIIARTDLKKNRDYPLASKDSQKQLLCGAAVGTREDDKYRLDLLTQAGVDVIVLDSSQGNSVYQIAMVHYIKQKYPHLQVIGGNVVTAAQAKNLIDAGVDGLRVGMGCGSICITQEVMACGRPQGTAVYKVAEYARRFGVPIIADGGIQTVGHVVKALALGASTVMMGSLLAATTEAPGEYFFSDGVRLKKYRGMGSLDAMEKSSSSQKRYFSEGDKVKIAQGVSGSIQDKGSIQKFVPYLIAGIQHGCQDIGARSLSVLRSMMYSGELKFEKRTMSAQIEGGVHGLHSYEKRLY
UniProt P52789, sequence (P52789 whole entry, looked up): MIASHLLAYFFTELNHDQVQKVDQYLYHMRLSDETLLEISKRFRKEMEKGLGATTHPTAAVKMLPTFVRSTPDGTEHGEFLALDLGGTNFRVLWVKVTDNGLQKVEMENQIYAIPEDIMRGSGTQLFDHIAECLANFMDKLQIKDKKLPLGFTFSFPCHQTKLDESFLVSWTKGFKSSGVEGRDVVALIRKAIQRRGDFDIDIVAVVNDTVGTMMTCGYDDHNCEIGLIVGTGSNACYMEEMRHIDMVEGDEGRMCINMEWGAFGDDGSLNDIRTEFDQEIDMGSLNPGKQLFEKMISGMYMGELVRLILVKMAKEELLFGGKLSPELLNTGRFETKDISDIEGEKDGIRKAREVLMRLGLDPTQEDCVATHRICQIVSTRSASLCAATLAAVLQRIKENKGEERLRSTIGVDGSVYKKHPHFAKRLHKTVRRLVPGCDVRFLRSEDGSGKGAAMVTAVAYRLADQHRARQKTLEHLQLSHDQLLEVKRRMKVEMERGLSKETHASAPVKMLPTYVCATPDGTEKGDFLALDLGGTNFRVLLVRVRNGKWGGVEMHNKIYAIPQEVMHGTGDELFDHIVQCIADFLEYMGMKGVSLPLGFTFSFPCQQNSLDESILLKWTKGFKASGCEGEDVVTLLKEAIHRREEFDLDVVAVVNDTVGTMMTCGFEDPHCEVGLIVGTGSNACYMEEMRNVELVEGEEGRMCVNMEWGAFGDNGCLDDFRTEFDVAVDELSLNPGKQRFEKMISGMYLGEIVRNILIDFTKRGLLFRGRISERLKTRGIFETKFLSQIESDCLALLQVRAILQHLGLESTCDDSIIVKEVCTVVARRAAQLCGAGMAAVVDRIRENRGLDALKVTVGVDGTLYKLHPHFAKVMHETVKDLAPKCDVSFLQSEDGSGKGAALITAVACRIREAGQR
UniProt Q99729, sequence (Q99729 whole entry, looked up): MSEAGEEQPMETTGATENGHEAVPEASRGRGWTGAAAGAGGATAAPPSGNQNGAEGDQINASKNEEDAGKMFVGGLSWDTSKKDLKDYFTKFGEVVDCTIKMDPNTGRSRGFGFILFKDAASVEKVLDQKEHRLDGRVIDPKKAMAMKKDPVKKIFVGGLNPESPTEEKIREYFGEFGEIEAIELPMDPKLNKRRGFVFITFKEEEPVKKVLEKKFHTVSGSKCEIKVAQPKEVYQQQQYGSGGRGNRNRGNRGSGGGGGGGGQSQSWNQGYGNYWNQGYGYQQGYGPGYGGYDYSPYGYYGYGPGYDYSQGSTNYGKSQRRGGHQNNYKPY

Compound in this experiment: Cc1sc2c(c1C)C(c1ccc(Cl)cc1)=N[C@@H](CC(=O)OC(C)(C)C)c1nnc(C)n1-2
In words: log2 fold change, soluble protein after heating vs DMSO (PISA); higher = thermal stabilisation; K562 lysate, 10 uM; active = over 0.2 and 3.5 SD of the protein, either way, in both replicates (recomputed). The method, boiled down: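 K562 pellets were dounce-homogenised in PBS pH 7.4 containing 1 mM MgCl2, and the crude extract, at 1 mg/mL protein, was exposed to 10 μM compound for 30 min. Aliquots were heated for 3 min across 48°C-58°C, pooled, brought to 0.5% NP-40 at 4°C and spun at 21,000xg for 90 min, with the supernatant taken as soluble protein. TMTpro 16plex LC-MS/MS with equalised channel sums quantified that protein. Values are log-two fold changes in thermal stability relative to solvent controls, taken from duplicates.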
In the case of GSTZ1 (UniProt G3V4T6), the log2 fold change is 0.062 (inactive).

Consider GSK3A (UniProt P49840), for which the log2 fold change was 0.036 (inactive).

Consider HADHB (UniProt P55084), for which the log2 fold change is 0.167 (inactive).

Take HNRNPD isoform 3 (UniProt Q14103): the log2 fold change is -0.096 (inactive).

Consider GSTM4 (UniProt Q03013), for which the log2 fold change is 0.09 (inactive).

Turning to HNRNPAB isoform 3 (UniProt Q99729), the log2 fold change is 0.01 (inactive).

HMGB1 (UniProt P09429): the log2 fold change is 0.056 (inactive).

Turning to GTPBP2 (UniProt Q9BX10), the log2 fold change was 0.049 (inactive).

With HK2 (UniProt P52789), the log2 fold change is 0.019 (inactive).

Turning to HNRNPH2 (UniProt P55795), the log2 fold change is 0.105 (inactive).

For the target IMPDH1 isoform 6 (UniProt P20839), the log2 fold change is 0.053 (inactive).

Consider KBTBD2 (UniProt Q8IY47), for which the log2 fold change was 0.012 (inactive).

Take ILK (UniProt Q13418): the log2 fold change is 0.027 (inactive).

On to HDLBP, A0A024R4E5, for which the log2 fold change is -0.018 (inactive).

As for HNRNPM (UniProt M0QZM1), the log2 fold change was 0.152 (inactive).

In the case of KEAP1 (UniProt Q14145), the log2 fold change is -0.018 (inactive).

For GMDS (UniProt O60547), the log2 fold change is 0.033 (inactive).

Take IMPDH2 (UniProt P12268): the log2 fold change was 0.045 (inactive).

For the target GTF2A1 (UniProt P52655), the log2 fold change is -0.057 (inactive).

On to KHDRBS1 (UniProt Q07666), for which the log2 fold change was 0.058 (inactive).

As for HAUS2 (UniProt Q9NVX0), the log2 fold change was 0.016 (inactive).

In the case of INTS1 (UniProt Q8N201), the log2 fold change was 0.019 (inactive).

For HEATR6 (UniProt Q6AI08), the log2 fold change was 0.008 (inactive).
